Screens (PubChem)
Shown are actives, neighbours in structure and some others; about 19% of the full set was active somewhere.
KB-3-1 cytotox: qHTS assay for MDR1-selective chemotherapeutics: Primary screen using the parental adenocarcinoma cell KB-3-1. KB-3-1 viability, CellTiter-Glo ATP luminescence, 72 h. Potency, µM (series often up to 46.1 µM), usual class: cytotoxic. actives 1.4% (n = 400,000). AID 1347075, 2019; note: nearly all actives have a fitted effect of over 60% in size
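Cytotoxicity in the drug-sensitive parental line KB-3-1 was scored as loss of CellTiter-Glo luminescence following 72 h incubation with compound. Values come from curve fitting of normalized concentration-response data.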
HT1080 IDH1KD tx: qHTS for induction of synthetic lethality in tumor cells producing 2HG: qHTS for the HT-1080-IDH1KD cell line; actives 2% (n = 360,000); HT-1080 IDH1 knockdown viability, ATP luminescence, 48 h; AID 686971, 2013; Potency, µM (titrated, usually from 46.1 µM), for the others: top-dose activity, negative = toxicity, usual class: cytotoxic;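 note: 0% = DMSO wells and -100% = cell-free medium wells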
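Viability of IDH1-knockdown HT-1080 fibrosarcoma cells was assessed by CellTiter-Glo after 48 h at 37 °C with titrated compound; concentration-effect curves were classified by fit quality and response size.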
DT40 TDP1 no CPT: qHTS for Inhibitors of human tyrosyl-DNA phosphodiesterase 1 (TDP1): qHTS in cells in absence of CPT; Potency, µM (top dose mostly 46.2 µM), inactives show at the top dose activity change, negative = growth inhibition, hits mostly inhibitors; DT40 Tdp1-/- hTDP1 cells, no CPT, ATP luminescence, 48 h; actives 15% (n = 420,000); AID 686978, 2013; note: nearly all actives have a fitted effect of over 55% in size
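A cellular qHTS used chicken DT40 cells lacking endogenous Tdp1 but carrying stably transfected human TDP1. Compounds were applied without camptothecin, and cell growth kinetics were judged by ATP-dependent luminescence after ≥48 hr.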
KB-V1 MDR tox: qHTS assay for MDR1-selective chemotherapeutics: Primary screen using the drug-selected MDR subline cells KB-V1 | actives 3.4% (n = 400,000) | KB-V1 MDR cells viability, CellTiter-Glo, 72 h | Potency, µM (titrated, usually from 46.1 µM), usual class: cytotoxic | AID 1347076, 2019; note: nearly all actives have a fitted effect of over 60% in size
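Cells of the MDR subline KB-V1 are plated, dosed with compound at multiple concentrations, and incubated 72 h at 37 degrees C; CellTiter-Glo is then added and luminescence read after 10 min.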
DT40 TDP1 CPT: qHTS for Inhibitors of human tyrosyl-DNA phosphodiesterase 1 (TDP1): qHTS in cells in presence of CPT | chicken DT40 Tdp1-/-;hTDP1 cells + 20 nM CPT, ATP luminescence, 48 h | Potency, µM (titrated, usually from 46.2 µM), for inactives: at the top dose activity change, negative = growth inhibition, usual class: inhibitors | AID 686979, 2013 | actives 12% (n = 420,000); note: nearly all actives have a fitted effect of over 55% in size
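Chicken DT40 Tdp1-/- cells stably complemented with human TDP1 were seeded at 400 cells/well in medium containing 20 nM camptothecin, exposed to pin-transferred compounds, and grown at 37 °C for at least 48 hr. Viability was read as ATP luminescence.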
HT1080-NT tox: qHTS for induction of synthetic lethality in tumor cells producing 2HG: qHTS for the HT-1080-NT fibrosarcoma cell line. HT-1080-NT fibrosarcoma viability, CellTiter-Glo ATP luminescence, 48 h. Potency, µM (series often up to 46.1 µM), for the others: at the highest dose activity, negative = less viability, usual class: cytotoxic. actives 1.6% (n = 360,000);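 note: NT is the 2HG producing partner of a matched IDH1 knockdown line; 0% = DMSO-treated cells and -100% = media-only wells without cells; nearly all actives have a fitted effect of over 55% in size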
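Read-out is CellTiter-Glo luminescence after 10 minutes at room temperature, following 48 hours' compound treatment of HT-1080-NT cells (750 cells/well, RPMI, 5% FBS, 37 degrees C).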
The depositor's hits bear a star; i = inactive; ? = inconclusive; . = no result given; [ ] = dose if it differs, or a comment. Calls come from the whole dose curve; as a rule, active = well fitted curve in the direction sought with a large enough effect; inconclusive = small, poorly fitted or top-dose-only effect, or another doubt; inactive = no such curve, though single readings can be large; an effect the other way counts as inactive or inconclusive. Unless noted, % is set by controls: 0 for no effect and ±100 for the full control effect; potency is the fitted concentration of half-maximal effect.

SMILES	KB-3-1 cytotox	HT1080 IDH1KD tx	DT40 TDP1 no CPT	KB-V1 MDR tox	DT40 TDP1 CPT	HT1080-NT tox
CCN(CC)C(=O)Cn1cc(C(=O)C(=O)N(CC)C2CCCCC2)c2ccccc21	.	11%	?	.	?	14%
Cc1cc(C)cc(OCCSc2nc3ccc(NC(=O)COc4ccccc4)cc3s2)c1	i	.	?	i	?	.
COCCNS(=O)(=O)c1cc(C(=O)O)ccc1OC	i	9%	-8%	i	14%	19%
CCCCCCOC(=O)c1ccc(N)cc1	i	?	1%	i	-6%	?
CCCCCCCC(=O)N1CCN(c2cc3c(cc2F)c(=O)c(C(=O)O)cn3CC)CC1	i	-5%	?	i	23µM*	-1%
O=C1CC(c2cc(F)ccc2F)c2cc3c(cc2N1)CCC3 (stereo not given)	4.6µM*	2.6µM*	3.7µM*	i	2.6µM*	2.6µM*
O=C(NCCN1CCOCC1)c1ccc(Cl)c(S(=O)(=O)NCc2ccccc2)c1	i	0%	2%	i	-14%	10%
Cn1c(=O)c2sccc2n2c(CCCC(=O)NC3CCCCC3)nnc12	.	.	-3%	.	-15%	.
C/C(=N/NS(=O)(=O)c1ccc(C)cc1C)c1c[nH]c2ccccc12	i	-29%	?	i	?	-11%
COCCNc1ncnc2c1cnn2Cc1ccc(Cl)cc1	?	-28%	?	?	?	-16%
O=C(Nc1ccc(Cl)c(S(=O)(=O)N2CCOCC2)c1)c1ccc(Cl)nc1	?	-13%	18µM*	?	?	-4%
Cc1ccc(Cn2c(=O)c3ccccc3n3c(SCC(=O)N4CCCCC4C)nnc23)cc1 (stereo not given)	i	-6%	16µM*	8.2µM*	18µM*	-3%
COc1cc(C(=O)OCC(=O)NCc2ccc(F)cc2)ccc1OCC(C)C	23µM*	-5%	16µM*	i	?	0%
Cc1ccc(C(=O)CCS(=O)(=O)c2ccc(Cl)cc2)cc1	i	-5%	2.9µM*	i	2.9µM*	13%
CCN(C(=O)COC(=O)CCOc1cc(C)ccc1C)c1c(N)n(Cc2ccccc2)c(=O)[nH]c1=O	i	1%	?	i	18µM*	0%
Cc1ccc(C)c(S(=O)(=O)N2CCN(C(=O)c3ccncc3)CC2)c1	i	5%	-7%	i	-6%	2%
COc1cc(N2CCCC2)c(OC)cc1/C=C(/C#N)c1cccc(F)c1	?	-1%	?	16µM*	?	-3%
Cc1ccc(S(=O)(=O)n2cc(-c3ccccc3)c3ccccc32)cc1	2.3µM*	?	2.3µM*	1.3µM*	3.7µM*	?
O=C(CCn1c(=O)oc2ccc(Cl)cc21)NCCCN1CCOCC1	i	-8%	25%	i	2%	1%
CC12CN3CC(c4ccccc4)(CN(C1)C3c1ccc(O)cc1)C2=O (stereo not given)	i	.	?	?	-6%	.
COc1cc(C=CC(=O)c2ccccc2)cc(OC)c1OC	?	8.2µM*	8.2µM*	23µM*	5.8µM*	10µM*
CC(C)OC(=O)c1ccc(NC(=O)CSc2nc(-c3cccs3)cc(C(F)(F)F)n2)cc1	i	.	29µM*	i	16µM*	.
Cc1ccc(S(=O)(=O)NC(=O)COc2ccccc2C)c(C)c1	.	0%	2%	.	6%	-4%
CN1C(=O)[C@H]2[C@@H](c3ccc(C(F)(F)F)cc3)N[C@]3(CCCN(CC4CCCCC4)C3=O)[C@H]2C1=O	i	4%	10µM*	i	21µM*	-3%
COc1ccc(C(=O)NNC(=O)c2ccccn2)cc1	?	18µM*	-25%	i	-17%	21µM*
SMILES	KB-3-1 cytotox	HT1080 IDH1KD tx	DT40 TDP1 no CPT	KB-V1 MDR tox	DT40 TDP1 CPT	HT1080-NT tox
COc1ccc(C)cc1S(=O)(=O)Nc1cc2c3c(c1)CC(=O)N3CCC2	?	?	?	i	?	?
Cc1cccc(C)c1NC(=O)C(C1CC1)n1c(=O)c(-c2cc3ccccc3[nH]2)nc2ccccc21 (stereo not given)	?	?	?	?	?	-4%
CC(=O)N=c1nc(-c2ccccc2)n(-c2ccccc2)s1	i	.	?	i	-10%	.
COc1ccc(NC(=O)C(Cc2c[nH]c3ccccc23)NC(=O)OC(C)(C)C)cc1 (stereo not given)	i	.	-23%	?	?	.
CCN1C(=NCc2cccc(C(F)(F)F)c2)N[C@@H](c2cccc(C(F)(F)F)c2)C(C(=O)OC)=C1C	?	.	5µM*	?	4.5µM*	.
COCCCNC(=O)c1cc2c(-c3cccc(OC)c3)nn(C)c2s1	?	?	?	?	?	-23%
Cc1ccc(-c2nnc(SCc3nc4ccccc4[nH]3)n2Cc2ccco2)cc1	i	0%	?	?	?	5%
CCNC(=O)c1cc2c(c(-c3cccc(-c4cncnc4)c3)n1)[C@@H](CCO)N(C(C)=O)C2	i	-3%	-5%	i	-12%	9%
CCc1ccc(C(=O)COC(=O)C(Cc2c[nH]c3ccccc23)NC(=O)c2ccc(Br)cc2)cc1 (stereo not given)	i	.	-28%	i	-22%	.
CC1(C(=O)NCc2cccc(Cl)c2)Cc2c(-c3ccc(C(N)=O)cc3)ccnc2O1 (stereo not given)	?	-24%	?	?	-27%	-21%
Cc1cc(C(=O)N/N=C/c2cc(Br)ccc2OC(=O)c2ccccc2Cl)n[nH]1	?	21µM*	4.6µM*	?	5.8µM*	?
COc1ccc(C(NC(=O)C2CCN(CCCOc3ccccc3)CC2)c2ccccn2)cc1 (stereo not given)	i	-1%	-17%	i	-25%	4%
Cc1ccnc(NC(=O)c2cccc(OC(F)F)c2)n1	i	16%	-13%	i	-15%	0%
CCOC(=O)N1CCN(C(C(=O)NC2CCCC2)c2ccco2)CC1 (stereo not given)	i	3%	-1%	?	?	-2%
Cc1cc(=O)n2[nH]c(C)c(-c3ccccc3)c2n1	i	8%	?	?	-23%	-2%
COC(=O)c1cnc(Oc2ccc(NC(=O)NC(=O)c3c(F)cccc3Cl)cc2)cc1C(F)(F)F	?	?	4.1µM*	?	3.3µM*	?
